Nine compounds from PubChem BioAssay can be followed below.

Records with an inconclusive call do not appear. Active and inactive are the calls of the source.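 How the source made its calls, unless noted: active means cell viability at or below a set limit in both duplicate runs, the limit being the all-compound median minus 4 SD (cut at about 23% in these data, passing the limit was not always enough); inconclusive means no clear call, values can overlap the other calls; inactive means the rest.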

A short description of experiment [1]: reducers of endogenous Her2 protein level, primary screen, SKBR3 breast tumor cells, AlphaScreen, ATP viability (AID 461;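 active means Her2 level under about 52% in both replicate screens, with viability over 70% of control, limit read from the data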;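 on Her2 level: lower value means less Her2 protein in the cells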;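 on viability: percent of carrier control wells set as 100% viability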). The note with it: 18-24 h, measured here: SKBR3 viability, ATP luminescence, at 10 µM.
The target in experiment [2] is Receptor tyrosine-protein kinase erbB-2 (Homo sapiens) (UniProt P04626). The description is as above. The note with it: 18-24 h, at 10 µM, stronger effect = lower value.
Experiment [3] can be described thus: SK-BR-3 cell growth inhibitors, pilot screen, 24 h, human (AID 572;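 active means viability at or below 10% of carrier control in both of two separate runs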;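 further: compound exposure lasted between 18 and 24 h rather than exactly 24 h; 100% = carrier-treated control wells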). The note with it: SK-BR-3 viability, CellTiter-Glo luminescence, at 10 µM, stronger effect = lower value. (In general: ATP-based viability assays read luminescence as a measure of living cells.)
Experiment [4] in a line: HUVEC growth inhibition – cell-based, human, primary screen (AID 575;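 active means viability at or below 30% in both replicate assays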;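 further: 100% = median of untreated cell wells with 0.1% DMSO on each plate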). The note with it: HUVEC proliferation, CellTiter-Glo luminescence, 72 h; at 10 µM; stronger effect = lower value.
A short description of experiment [5]: growth inhibitors of H69AR lung tumor, primary screen, human, duplicate replicates (AID 580;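 active means viability at or under a set limit in both replicates, limit being median viability minus 3 SD, cut at about 48% in these data, passing the limit was not always enough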;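 further: 100% = mean luminescence of untreated wells and 0% = no signal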). To be noted: H69AR lung tumor cells viability, ATP luminescence, 72 h; at 10 µM; stronger effect = lower value.
The nature of experiment [6]: reversal of MRP1-mediated doxorubicin resistance, pilot screen, H69AR cells, doxorubicin co-treatment (AID 601;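 active means viability loss from added drug above about 55%, and viability with drug at most 40%, in both replicates, limit read from the data, passing the limit was not always enough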). To be noted: CellTiter-Glo, 72 h, at 10 µM; for differential viability (reversal): stronger effect = higher value.
Experiment [7] is described as follows: 384-well plate pilot, post-Golgi transport modulator project, inhibition of yeast transport mutant growth (AID 636; in the data active means inhibition above about 31%). The note with it: absorbance 615 nm, about 18 h, stronger effect = higher value.
Experiment [8] is described as follows: growth suppression of yeast trafficking mutant, preliminary HTS, modulators of trafficking downstream of Golgi apparatus project, 1536-format plate, OD 615 nm (AID 637; in the data active means inhibition above about 30%). To be noted: yeast transport mutant growth, absorbance 615 nm, 18 h; stronger effect = higher value.
Experiment [9] can be described thus: OD615 S. cerevisiae growth inhibition, permissive medium, pilot counter-assay, permissive growth control for S. cerevisiae lifespan shortening project (AID 705;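 active means growth inhibition above 25% in both replicates, a cutoff set 3 SD above the mean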). To be noted: OD615, 24 h, at 10 µM, stronger effect = higher value.
Experiment [10] is described as follows: Restrictive medium S. cerevisiae growth inhibition, OD615, pilot screen of yeast lifespan reduction project, restrictive growth control (AID 706;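 active means growth inhibition above a set limit, 3 SD over mean compound inhibition, in both replicates, cut at about 43% in these data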;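 further: modified DeaD lifespan yeast strain shifted to restrictive glucose medium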). To be noted: OD615, 48 h, at 10 µM, stronger effect = higher value.
Experiment [11] is described as follows: viability gain of MRP-1-high H69AR cells under doxorubicin, pilot screen, MRP-1 activator project, CellTiter-Glo, duplicate (AID 807;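 active means viability increase at or above a cutoff of the median across tested compounds plus 3 SD, cut at about 8.5% in these data, passing the limit was not always enough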;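 further: compound pretreatment 18-22 h then 72 h combined with doxorubicin; 0% = doxorubicin alone and 100% = vehicle without doxorubicin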). To be noted: H69AR viability with doxorubicin, CellTiter-Glo luminescence; at 10 µM; stronger effect = higher value.
Experiment [12] in a line: growth suppression of beta-catenin knockout HCT116, pilot screen, human colon tumor cells (AID 823).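 Further: 0% = wells killed by 20 µM Hyamine and 100% = untreated DMSO cell wells.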 To be noted: CellTiter-Glo, 60 h, at 10 µM, stronger effect = lower value.
The nature of experiment [13]: growth suppression of PTEN-deleted HCT116, pilot screen, cell-based, HCT116 clonal line, CellTiter-Glo (AID 824;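 active means viability at or below 27.92% in each of two runs, the all-compound median minus 4 SD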;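 further: 0% = 20 µM Hyamine control and 100% = vehicle cell control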). The note with it: 60 h, at 10 µM, stronger effect = lower value.
A short description of experiment [14]: inhibitors of the yeast RAM network, pilot screen, dse1pr::URA3 reporter, 5-FOA selection (AID 869;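 active means inhibition over a set limit, the all-compound mean plus 3 SD, in both replicate runs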;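 further: 0% = DMSO wells with no growth and 100% = 10 µM 1-NA-PP1 with full growth; RAM network block rescues cells from 5-FOA so hits raise OD615 growth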). To be noted: S. cerevisiae dse1pr::URA3 5-FOA growth, OD615, 2 d; at 10 µM; stronger effect = higher value; strain carries analog-sensitive mutant Cbk1 kinase.
Experiment [15] is described as follows: RAM signaling pathway blockade in yeast – S. cerevisiae, Pdr1DBD-CYC8 efflux-inhibited sensitized strain, primary screen (AID 1298;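 active means RAM network inhibition above 8.4% in each of two replicates, 3 SD over the compound average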;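 further: 0% = DMSO untreated cells without growth and 100% = 10 µM 1-NA-PP1 full growth; higher means more yeast growth rescued from 5-FOA killing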). The note with it: S. cerevisiae cbk1-as DSE1-URA3 strain, 5-FOA growth OD615, 2 d; at 50 µM; stronger effect = higher value.
Where [16] appears, read: H69AR cells + 2 uM doxorubicin, measured here: viability with 2 uM doxorubicin, stronger effect = lower value.
The mark [17] stands for this setting: H69AR cells, compound alone cytotoxicity.

Chain of Receptor tyrosine-protein kinase erbB-2 (Homo sapiens) (P04626 whole entry, looked up): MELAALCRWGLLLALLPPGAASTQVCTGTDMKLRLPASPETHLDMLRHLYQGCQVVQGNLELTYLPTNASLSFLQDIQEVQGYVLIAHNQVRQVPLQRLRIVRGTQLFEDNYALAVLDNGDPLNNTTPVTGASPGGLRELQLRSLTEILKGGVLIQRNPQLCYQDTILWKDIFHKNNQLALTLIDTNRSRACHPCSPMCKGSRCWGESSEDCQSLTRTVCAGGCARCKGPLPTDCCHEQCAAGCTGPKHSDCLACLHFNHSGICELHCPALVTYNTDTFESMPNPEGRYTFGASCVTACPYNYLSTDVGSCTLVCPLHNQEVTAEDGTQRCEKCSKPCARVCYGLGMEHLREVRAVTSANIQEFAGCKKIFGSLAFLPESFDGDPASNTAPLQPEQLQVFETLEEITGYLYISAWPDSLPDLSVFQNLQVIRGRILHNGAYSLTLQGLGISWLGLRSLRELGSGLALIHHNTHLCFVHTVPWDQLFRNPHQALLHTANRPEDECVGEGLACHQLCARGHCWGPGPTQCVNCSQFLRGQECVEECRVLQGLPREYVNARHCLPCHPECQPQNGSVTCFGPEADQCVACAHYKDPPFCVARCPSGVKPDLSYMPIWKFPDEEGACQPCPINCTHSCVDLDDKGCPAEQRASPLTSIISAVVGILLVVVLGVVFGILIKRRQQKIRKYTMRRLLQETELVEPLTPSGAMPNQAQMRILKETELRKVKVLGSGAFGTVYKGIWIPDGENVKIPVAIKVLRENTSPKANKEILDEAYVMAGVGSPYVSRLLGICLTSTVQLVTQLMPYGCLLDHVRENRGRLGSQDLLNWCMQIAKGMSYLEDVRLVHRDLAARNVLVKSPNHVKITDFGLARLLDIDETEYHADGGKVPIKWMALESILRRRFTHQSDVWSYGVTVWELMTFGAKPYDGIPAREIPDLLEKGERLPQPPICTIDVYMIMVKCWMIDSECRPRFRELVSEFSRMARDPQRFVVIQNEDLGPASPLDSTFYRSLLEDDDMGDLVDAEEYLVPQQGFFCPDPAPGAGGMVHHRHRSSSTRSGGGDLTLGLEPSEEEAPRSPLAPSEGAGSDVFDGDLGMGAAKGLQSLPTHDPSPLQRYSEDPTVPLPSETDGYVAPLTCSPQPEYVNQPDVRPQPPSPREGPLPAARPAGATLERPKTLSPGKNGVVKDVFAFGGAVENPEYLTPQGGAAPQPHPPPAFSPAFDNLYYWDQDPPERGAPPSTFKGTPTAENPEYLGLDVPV

For orientation: viability means a read-out of living cells in per cent, often relative to untreated cells. Broadly, the inhibition is the change of the read-out against control, counted positive when it falls. In the case of `Cn1nnnc1SCC(=O)N1CCN(c2ccccc2)CC1`, the viability is 94.5% in [1]; 94.5% (inactive) in experiment [3]; 97.4% (inactive) in experiment [4]; 87.7% (inactive) in experiment [5]; 78.8% in experiment [6] (setting [16]); 87.7% in experiment [6] (setting [17]). Besides, the viability in experiment [12] is 93.1% (inactive); in [13], 99.6% (inactive). The Her2 level in experiment [2] was 122% (inactive). Moreover, the differential viability (reversal) in experiment [6] (H69AR cells + 2 uM doxorubicin) is 8.86% (inactive). Besides, the inhibition in experiment [7] was 1.92% (inactive); in experiment [8], -6.33% (inactive); in experiment [14], 0.735% (inactive). Also, the growth inhibition in [9] is -0.355% (inactive); in experiment [10], -1.68% (inactive). Further, the viability increase in [11] is -0.97% (inactive). In addition, in experiment [15], the RAM network inhibition was 1.14% (inactive).
On to `CCn1cc(C(=O)NCC2CCCO2)c(=O)c2cc(S(=O)(=O)N(C)C3CCCCC3)ccc21` (stereo not drawn), for which the viability was 83.5% in experiment [1]; 83.5% (inactive) in experiment [3]; 69.5% (inactive) in experiment [4]; 68.5% (inactive) in experiment [5]; 80% in experiment [6] (setting [16]); 68.5% in experiment [6] (setting [17]). The results for the viability in experiment [12] and in experiment [13] were 88.9% (inactive) and 87% (inactive), respectively. Further, the Her2 level in experiment [2] was 93.5% (inactive). In addition, the differential viability (reversal) in experiment [6] (H69AR cells + 2 uM doxorubicin) was -11.5% (inactive). The inhibition was -1.41% (inactive) in experiment [7], 1.5% (inactive) in experiment [8] and 4.23% (inactive) in experiment [14]. Further, the results for the growth inhibition in [9] and in experiment [10] were -2.38% (inactive) and -2.37% (inactive), respectively. Further, the viability increase in experiment [11] is -5.22% (inactive). Besides, the RAM network inhibition in experiment [15] was -0.83% (inactive).
With `CCOC(=O)C(C)(C)Sc1nc2c(cnn2-c2ccc(Cl)cc2)c(=O)[nH]1`, the viability in experiment [1] was 76%; in [3], 76% (inactive); in experiment [4], 64.4% (inactive); in [5], 81.9% (inactive); in experiment [6] (setting [16]) it was 85.4%; in [6] (setting [17]), 81.9%. The viability was 91.9% (inactive) in experiment [12] and 78.2% (inactive) in experiment [13]. Also, the Her2 level in experiment [2] is 91% (inactive). In addition, the differential viability (reversal) in experiment [6] (H69AR cells + 2 uM doxorubicin) was -3.56% (inactive). Further, the figures for the inhibition in experiment [7], in [8] and in [14] were -2.05% (inactive), 2.5% (inactive) and 1.89% (inactive), respectively. Besides, the growth inhibition is -5.47% (inactive) in experiment [9] and -0.62% (inactive) in experiment [10]. The viability increase in experiment [11] is -2.17% (inactive). Besides, in [15], the RAM network inhibition is 6.14% (inactive).
Take `COC(=O)C1(C#N)C(c2ccccc2)C1(C(=O)OC)C(=O)OC` (stereo not drawn): the viability in experiment [1] was 117%; in experiment [3] it was 117% (inactive); in experiment [4], 105% (inactive); in [5] it was 102% (inactive); in [6] (setting [16]), 90.8%; in [6] (setting [17]), 102%. The viability in experiment [12] was 77.4% (inactive); in experiment [13], 97.7% (inactive). Besides, in experiment [2], the Her2 level was 90% (inactive). Also, in [6] (H69AR cells + 2 uM doxorubicin), the differential viability (reversal) was 11.3% (inactive). Besides, the figures for the inhibition in [7], in [8] and in [14] were -3.47% (inactive), 0.65% (inactive) and 1.43% (inactive), respectively. Moreover, the values for the growth inhibition in [9] and in experiment [10] were -6.71% (inactive) and -6.54% (inactive), respectively. Further, the viability increase in [11] was -1.92% (inactive). In experiment [15], the RAM network inhibition is 2.51% (inactive).
As for `COc1ccc(C(=O)CN2C3=NCCCN3c3ccccc32)cc1OC`, the viability is 89% in experiment [1]; 89% (inactive) in experiment [3]; 81.3% (inactive) in experiment [4]; 82.4% (inactive) in experiment [5]; 77.1% in experiment [6] (setting [16]); 82.4% in [6] (setting [17]). The values for the viability in experiment [12] and in experiment [13] were 56.2% (inactive) and 64.7% (inactive), respectively. The Her2 level in [2] was 109% (inactive). In addition, the differential viability (reversal) in experiment [6] (H69AR cells + 2 uM doxorubicin) was 5.29% (inactive). Further, the inhibition in [7] is -0.39% (inactive); in [8], 2.5% (inactive); in experiment [14], 1% (inactive). In addition, the values for the growth inhibition in experiment [9] and in experiment [10] were -6.53% (inactive) and -6.88% (inactive), respectively. Besides, the viability increase in experiment [11] was -2.15% (inactive). For the same compound, the RAM network inhibition in experiment [15] is 2.03% (inactive).
Turning to `O=C(O)COc1ccc(S(=O)(=O)NCCc2ccccc2)cc1`, the viability in experiment [1] is 105%; in experiment [3] it was 105% (inactive); in [4] it was 115% (inactive); in [5] it was 106% (inactive); in experiment [6] (setting [16]), 78.8%; in [6] (setting [17]), 106%. In addition, the viability in [12] was 108% (inactive); in experiment [13] it was 96.2% (inactive). In addition, the Her2 level in experiment [2] is 103% (inactive). For the same compound, the differential viability (reversal) in experiment [6] (H69AR cells + 2 uM doxorubicin) is 27.5% (inactive). Besides, the figures for the inhibition in experiment [7], in experiment [8] and in experiment [14] were -6.4% (inactive), 2.62% (inactive) and 1.84% (inactive), respectively. The growth inhibition in experiment [9] was -6.59% (inactive); in experiment [10] it was 10.2% (inactive). Further, the viability increase in experiment [11] was -0.3% (inactive). In addition, the RAM network inhibition in experiment [15] was -2.61% (inactive).
Consider `COc1cccc(-c2nnc(NC(=O)c3ccccc3Br)o2)c1`, for which the viability in experiment [1] is 87%; in [3] it was 87% (inactive); in experiment [4], 71.6% (inactive); in experiment [5], 67% (inactive); in experiment [6] (setting [16]), 89.2%; in experiment [6] (setting [17]), 67%. Moreover, the viability in [12] is 71.7% (inactive); in experiment [13], 73.2% (inactive). The Her2 level in [2] was 85.5% (inactive). In addition, in experiment [6] (H69AR cells + 2 uM doxorubicin), the differential viability (reversal) was -22.2% (inactive). The inhibition in experiment [7] is -5.87% (inactive); in experiment [8], 1.33% (inactive); in experiment [14], 1.46% (inactive). For the same compound, the growth inhibition was -13.4% (inactive) in experiment [9] and 13.6% (inactive) in [10]. In addition, in experiment [11], the viability increase was -5.12% (inactive). Moreover, the RAM network inhibition in [15] was -2.32% (inactive).
With `CCN1CCN(Cc2nc3c(c(=O)n(C)c(=O)n3C)n2CC(=O)c2ccccc2)CC1`, the viability in [1] was 100%; in [3] it was 100% (inactive); in experiment [4], 95.5% (inactive); in experiment [5], 98.5% (inactive); in [6] (setting [16]), 95.8%; in experiment [6] (setting [17]), 98.5%. The values for the viability in experiment [12] and in experiment [13] were 100% (inactive) and 105% (inactive), respectively. The Her2 level in experiment [2] was 108% (inactive). The differential viability (reversal) in experiment [6] (H69AR cells + 2 uM doxorubicin) is 2.67% (inactive). Also, the inhibition was -4.13% (inactive) in experiment [7], -0.33% (inactive) in experiment [8] and 1.33% (inactive) in experiment [14]. Also, the values for the growth inhibition in experiment [9] and in experiment [10] were 5% (inactive) and -14% (inactive), respectively. In addition, the viability increase in [11] is -1.56% (inactive). Also, in experiment [15], the RAM network inhibition was 3.98% (inactive).
As for `CCOc1ccc(Cn2nnc(C(=O)Nc3cc(C)cc(C)c3)c2N)cc1`, the viability in [1] was 89.5%; in [3], 89.5% (inactive); in experiment [4], 80.4% (inactive); in experiment [5], 86.2% (inactive); in experiment [6] (setting [16]), 78.3%; in experiment [6] (setting [17]), 86.2%. Besides, the viability was 73% (inactive) in experiment [12] and 77.8% (inactive) in experiment [13]. The Her2 level in experiment [2] is 90.5% (inactive). The differential viability (reversal) in experiment [6] (H69AR cells + 2 uM doxorubicin) was 7.9% (inactive). Besides, the inhibition in [7] was 0% (inactive); in experiment [8] it was -3.28% (inactive); in experiment [14], 3.23% (inactive). Further, the results for the growth inhibition in experiment [9] and in experiment [10] were -7.71% (inactive) and 1.04% (inactive), respectively. Besides, in experiment [11], the viability increase was -3.02% (inactive). Further, the RAM network inhibition in experiment [15] was 8.35% (inactive).
